In all, about 48,000 compounds went through this assay and about 13,000 (27%) showed an effect of 50% or more. Some of the results follow.
Each compound was assayed on Wolbachia pipientis (assay: Anti-Wolbachia Cell-Based Screen). Settings: 5 µM.
Type: functional
Parameters: scale not given: in the data most compounds retested in dose-response had high values

| Compound | Percent Effect |
| --- | --- |
| Cc1nonc1CC(=O)N1C[C@@H]2CC[C@H](C1)N(Cc1ccccc1)C2=O | -22.99% |
| CCn1cnnc1CNC(=O)N(C)Cc1cccc(OC(F)F)c1 | 110.2% |
| Nc1nc(NCCO)cc(N2CCc3c([nH]c4ccccc34)C2)n1 | 98.87% |
| COc1ccc(C(=O)N2CCCC(n3cncn3)C2)nn1 (centres undefined) | 89.87% |
| O=C(O)C(F)(F)F.O=C(c1cnccn1)N1C[C@@H]2C[C@@H](c3nc(C4CC4)cs3)O[C@@H]2C1 | 97.61% |
| COC(=O)C1CCN(C(=O)c2cc(Br)ccc2-n2cnnn2)CC1 | 122.5% |
| COc1cc(CNCc2c(C(C)C)nn(C)c2N(C)C)ccn1 | -8.861% |
| COc1ccc(C(=O)n2nc(C)c(C)c2C)cc1 | 10.75% |
| COc1cccc(COCC(O)CN(C)c2ccc(C)cc2C)c1 (centres undefined) | 0.5373% |
| O=C(N1CCCC1)N1CCC(c2nccn2Cc2cscn2)CC1 | -4.277% |
| Cc1occc1C(=O)N1CC(C(=O)N2CCOCC2)C2(CCOCC2)C1 (centres undefined) | -11.45% |
| O=C(c1ccccc1)N1CCN(C2CCc3ccc(F)cc32)CC1 (centres undefined) | -8.707% |
| Cc1nc(C2CCCN2C(=O)CN(C)Cc2ccccc2)no1 (centres undefined) | 10.99% |
| O=C(Nc1cc(F)ccc1OCC1CCCO1)N1CCCC1 (centres undefined) | 75.82% |
| Cc1ccc(F)c(C(=O)N2C[C@@H](C(=O)O)[C@H](c3ccccc3)C2)c1Cl | 13.68% |
| CC(C)c1cc(NC(=O)CN2CCCC(Cn3cncn3)C2)on1 (centres undefined) | 3.767% |
| CCN(c1cc(C)cc(C)c1)S(=O)(=O)c1cc(C(=O)O)cs1 | 116.9% |
| O=C(CNc1cccc(S(=O)(=O)C(F)F)c1)Nc1ccccc1 | 9.714% |
| COc1ccc(-n2ccnc2-c2cnc(C(C)C)nc2)cc1C(=O)O | -1.473% |
| Cc1nnc([C@@H]2CC[C@@H]3[C@@H](CCN3C3CCOCC3)O2)o1 | -2.772% |
| COc1ccccc1CN1C(=O)O[C@@H]2CN(C(C)C)C[C@@H]21 | 11.8% |
| CC(C)(CNC(=O)C1(c2cccc(Br)c2)CCOCC1)C(=O)O | -13.82% |

| Compound | Percent Effect |
| --- | --- |
| CCn1cc2c(n1)CN(C(=O)c1ccncc1)CC2COCC1CC1.O=C(O)C(F)(F)F (centres undefined) | 20.52% |
| COCCCC(=O)N(CCC(=O)O)Cc1ccc(F)c(F)c1 | 97.51% |
| c1cnn(C2CN(c3nc(-c4ccncc4)nc4c3CCC4)C2)c1 | -0.2642% |
| COc1cccc(C(=O)N2CCN(C(=O)CCCn3ccnc3)CC2)c1 | -1.45% |
| Cc1ccc(C(=O)O)cc1NC(=O)C1CC=CC1 | -2.837% |
| COc1ccccc1C(=O)Nc1ccc(OC2CCN(C)CC2)cc1 | -27.65% |
| COc1ccc(OC)c(CCNc2ncc(S(N)(=O)=O)s2)c1 | -19.79% |
| Cc1ccc(CCNC(=O)N2CCCC(Cc3nccn3C)C2)cn1 (centres undefined) | -1.285% |
| Cc1nc(C)c(CC(=O)N2C[C@@H](C(=O)O)[C@H](c3ccncc3)C2)s1 | -15.05% |
| COCCN1CCC(CNC(=O)C2(c3cc(C)cc(C)c3)CCC2)C1 (centres undefined) | 8.369% |
| CCCN(Cc1nccn1C)C(=O)c1cnn[nH]1 | -16.97% |
| COc1ccc(S(=O)(=O)N2CCC[C@@H]3CN(C(=O)C4CC4)C[C@@H]32)cc1 | 61.28% |
| CCN(CC)C(=O)Cn1cc(C(=O)NCCCc2scnc2C)nn1 | 7.072% |
| Cc1ccc(C)c(NC(=O)N(C)Cc2cnn(C)c2)c1 | 5.925% |
| CC(NC(=O)NCCN1CCCCCC1=O)c1ccc(Cl)s1 (centres undefined) | -4.831% |
| Cc1ccc(C(=O)N2CC[C@H](Oc3cccnc3C)[C@@H](O)CC2)s1 | 123.3% |
| CCn1cnnc1CNC(=O)N1CCN(c2cccc(OC)c2)CC1 | 2.392% |
| CCn1ncc2c1C(COC)N(C(=O)Cc1cccs1)CC2 (centres undefined) | 110.7% |
| CN(c1ccc(CNc2ccc(Cl)cn2)cc1)S(C)(=O)=O | 3.879% |
| CC(C)(C)c1cnc(CNCC2CCCN2c2cccnn2)o1 (centres undefined) | 10.11% |
| O=C(NCC1COCCO1)c1csc(Cc2ccccc2)n1 (centres undefined) | -4.558% |
| COc1cc(OC)cc(N2CCC(NC(=O)c3ccc[nH]3)CC2)c1 | -4.011% |

| Compound | Percent Effect |
| --- | --- |
| CC(C)(C)C(=O)N1CCCC1c1nc(O)cc(-c2ccccn2)n1 (centres undefined) | -2.189% |
| O=C1CCC(c2nc(C3CCN(C(=O)C4CC4)CC3)no2)N1 (centres undefined) | 107.7% |
| Cn1ccc(NC2CCN(C3CC3)C2=O)n1 (centres undefined) | -4.974% |
| COc1ccccc1C1CCN(C(=O)c2ncccc2OC(C)C)C1 (centres undefined) | 1.547% |
| CC(C)(CN1CCCC1)CN1CCC(Cn2cc(C3CC3)nn2)CC1 | 12.62% |
| COCCN(C)C(=O)c1nc2c(s1)CCCN2c1ccc(C)nn1 | 96.15% |
| O=C1NCCCCC1Sc1ccc(F)c(F)c1 (centres undefined) | 87.86% |
| OCCN1CCCCC1c1cc[nH]n1 (centres undefined) | 167% |
| COCCN(CC(F)F)c1cc(C(F)(F)F)nc2ncnn12 | -7.811% |
| COCC(=O)N1CCN(Cc2nnc(C(C)(C)C)o2)CC1 | -20.23% |
| O=C1CCC2(CCCN(C(=O)c3ccoc3)C2)CN1Cc1ccncc1 (centres undefined) | 9.259% |
| Cn1ccnc1CN1CCC2(CC1)COC2.O=C(O)C(F)(F)F | 97.83% |
| Cc1ccc(-c2nc(CN(C)C3CCS(=O)(=O)C3)cs2)o1 (centres undefined) | -14.87% |
| N[C@@H]1c2ccccc2C2(CCN(C(=O)c3cncc(Cl)c3)CC2)[C@H]1O | -1.083% |
| CC(=O)N1CCCC2(CCN(C(=O)c3nn(C)c4ccccc34)CC2)C1 | -40.55% |
| Cc1ccc(CN2C[C@@H]3COC[C@H](NS(C)(=O)=O)[C@@H]3C2)s1.O=C(O)C(F)(F)F | 111.5% |
| O=C(c1ccc(O)cn1)N1CCOC(c2ccc(Cl)c(Cl)c2)C1 (centres undefined) | -8.844% |
| Cc1nc(SCC(=O)Nc2ccc(C(N)=O)cc2)c(C#N)c(C)c1C | 108.9% |
| Cc1noc(C)c1NC(=O)NC1CCN(C(=O)OC(C)(C)C)CC1 | -1.211% |
| CC1(C)CN(C(=O)c2cnc(-c3ccccn3)nc2)CC[C@]1(C)O | -14.16% |
| CCOCC1CN(Cc2ccoc2)Cc2nn(CC3CC3)cc21.O=C(O)C(F)(F)F (centres undefined) | -8.348% |
| CC(C)C[C@@H]1N[C@H](C(=O)NC2CCOCC2)Cc2c[nH]c3cccc1c23 | -3.699% |

| Compound | Percent Effect |
| --- | --- |
| CCc1nnsc1C(=O)N1CCN(CC(O)CC)CC1 (centres undefined) | -1.027% |
| CCc1nnc(CNC(=O)c2cc3c(nc2OC)CCC3)s1 | 18.91% |
| Cc1cc(C)n(-c2cncc(N3CCC(C(=O)N(C)C)CC3)n2)n1 | -4.811% |
| CC(C)Oc1ccc(C(=O)N2CC[C@H](O)[C@@H](n3ccnc3)CC2)cc1 | 122.3% |
| Cc1nn(C)c(C)c1C1COCCN1C(=O)CCc1ccccc1 (centres undefined) | 95.59% |
| Cn1cc(C(=O)NC2CCN(Cc3ccn(C)c(=O)c3)CC2)cn1 | -2.603% |
| CCOc1cccc2c1OCC(=O)N(c1ccc(N(C)C)cc1)C2 | 138.3% |
| Cc1ccc(CN2CCC3(C2)C(=O)N(CC(N)=O)c2ccccc23)s1 (centres undefined) | -16.39% |
| O=C(CCc1ccco1)Nc1ccc(Br)cn1 | -1.221% |
| CCn1c(Cn2cncn2)nnc1C1CCN(Cc2ccncc2)CC1 | -0.7206% |
| CCc1nc(C)c([C@H]2CN(C)C[C@@H]2C(=O)Nc2ccc(OC)cc2)[nH]1 | 7.798% |
| Cc1ncc2c(n1)CN(CC(=O)Nc1ccncc1)CC2 | 3.82% |
| O=C(O)C(F)(F)F.c1cnc(N2CCO[C@H]3CN(CC4CCOC4)C[C@H]32)cn1 (some centres undefined) | 122.8% |
| CN(C)[C@@H]1CCN(c2ncc(F)cn2)[C@H]1Cc1ccncc1.O=C(O)C(F)(F)F.O=C(O)C(F)(F)F | 2.593% |
| O=C(O)CC(O)(CC(=O)O)C(=O)O.c1cncc(-c2nccc(CN3CCCC3)n2)c1 | -12.77% |
| CN1C[C@@H](n2cnc(-c3ccccc3)c2-c2ccccn2)C[C@H]1C(=O)O | -24.01% |
| Cc1ccsc1C(=O)N1Cc2ncn(C)c2C(COCC2CC2)C1.O=C(O)C(F)(F)F (centres undefined) | 46.58% |
| O=C(CCc1ccsc1)N1CCC(Cc2ccc(CO)cc2)C1 (centres undefined) | -8.756% |
| Cc1c(C)n(CC(O)CN2CCC(C)CC2)c2c(Cl)cccc12 (centres undefined) | -13.14% |
| O=C(NC1CC1)N1CCCC2(CCNC2=O)C1 (centres undefined) | -20.05% |
| c1ccc2c(c1)nc1n2[C@@H](CNCc2nccs2)COC1 | 3.551% |
| CC(C)C(=O)N1CCN(C(=O)CCc2nnc(-c3ccccc3)o2)CC1 | -5.371% |

| Compound | Percent Effect |
| --- | --- |
| CN(Cc1ccccc1Cl)C(C(=O)O)c1ccc(F)c(CO)c1 (centres undefined) | -0.8463% |
| CNS(=O)(=O)c1cccc(CNC(=O)c2cc(C)no2)c1 | 131.9% |
| Cc1cn2c(n1)CCC(NS(=O)(=O)c1cc(C)sc1C)C2 (centres undefined) | -1.827% |
| CCNC(=O)Cn1ncc(N(C)CCc2ccccc2)cc1=O | 6.09% |
| O=C(O)C(F)(F)F.c1csc(CN2CCCn3cnc(COCC4CC4)c3C2)c1 | -4.67% |
| CCc1nc(C2CCCN(C(=O)c3ccc4c(c3)nnn4C)C2)no1 (centres undefined) | 5.742% |
| Cc1nn(C)cc1CN1C[C@@H]2CC[C@H](C1)N(Cc1c(C)noc1C)C2=O | -0.3171% |
| Cc1ncsc1CN1CC[C@H]2OCC[C@@]2(C(=O)NC(C)C)C1.O=C(O)C(F)(F)F | 3.331% |
| Cc1cccc(CN2CCS(=O)(=O)[C@@H]3CCN(C(=O)C4CC4)CC[C@@H]32)n1.O=C(O)C(F)(F)F | 4.108% |
| Cc1cccc(N2CCC3(CCCC(=O)N3)CC2)n1.O=C(O)C(F)(F)F | -22.27% |
| COCC(C)NCc1ccc2[nH]c(C)c(C)c2c1 (centres undefined) | 5.235% |
| O=C(NCCOc1ccc(F)cc1)C1CCCN(C(=O)C2CC2)C1 (centres undefined) | -0.9975% |
| CS(=O)(=O)NC1CCCN(C(=O)NCc2cccc(F)c2)C1 (centres undefined) | 119.2% |
| CNc1nc(C(=O)N2CCCC(CO)(CCCOC)C2)cs1 (centres undefined) | -13.19% |
| CN(CCCc1cc(-c2ccc(F)cc2)n[nH]1)C(=O)CCn1cncn1 | -5.05% |
| COc1ccc(C(C(=O)O)N(C)CCN2CCOCC2)c(C)c1 (centres undefined) | 5.185% |
| CCc1ncnc2c1CCN(C(=O)c1cccn1C)CC2 | -9.929% |
| Nc1ccnc(N2CCC(Cc3ccccc3Cl)(C(=O)O)CC2)n1 | 5.255% |
| CN(CCCO)c1nc(-c2ccc(C(N)=O)cc2)nc2c1CCNC2 | 101.5% |
| COCCN1C(=O)CO[C@H]2CN(Cc3ccccc3Cl)C[C@@H]21 | 128.8% |
| CCc1cc(N[C@H]2CCC[C@H]2O)n2nccc2n1 | -17.41% |
